PubChem BioAssay AID743279 (National Center for Advancing Translational Sciences (NCATS), 2014)
In all, about 360,000 compounds went through this assay and about 17,000 (4.7%) were called active. Inconclusive results (about 5%) are left out. No stated cut-off is given here; in the data, active means activity change below about -50%; inconclusive means mostly about -30% to -49%; inactive means weaker than that. What follows is part of a selection rich in actives, with near analogues and random picks from the rest.
On the % scale 0 is the no-effect control and ±100 the full control effect.

Assay: qHTS for Inhibitors of Inflammasome Signaling: IL-1-beta AlphaLISA Primary Screen
Details: THP-1 LPS/ATP IL-1B secretion, 16 h; at 57.5 µM, stronger effect = lower value
Procedure, shortened: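 Secreted IL-1B measured by AlphaLISA bead assay after 16 h compound exposure of THP-1 cells; compounds (final up to 57.5 uM) added 1 h before LPS (250 ng/mL) and ATP (1.25 mM) stimulation; lower signal means less secretion.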
In the case of `COCCNC(=O)C1(C)CCCN(Cc2cccc(F)c2)C1` (stereo not given), the activity change is reported as -12.6% (inactive).
For `COc1ccc(CCNc2cc(C)nc3c(-c4ccc(Cl)cc4)c(C)nn23)cc1OC`, the activity change was 15.4% (inactive).
In the case of `O=C(CN1CCN(C(=O)c2ccco2)CC1)Nc1ccc2c(c1)OCO2`, the activity change is reported as 21.4% (inactive).
With `Cn1nc(C(F)(F)F)c(C(=O)Nc2cccc(C(F)(F)F)c2)c1SCc1ccc(Cl)cc1` the activity change was -81.8% (active).
With `COc1cccc(CN(C)C(=O)CC[C@H]2O[C@@H](n3cnc4c(NC(=O)c5ccccc5)ncnc43)[C@H](O)[C@@H]2O)c1` the activity change was -16.9% (inactive).
For `COc1ccc(-n2cnnc2SCC(=O)Nc2cccc(S(N)(=O)=O)c2)cc1`, the activity change was 23.2% (inactive).
With `Cc1nc(N2CCN(c3ccccn3)CC2)c2c(C)c(C(=O)Nc3ccc(F)cc3)sc2n1` the activity change was -76.8% (active).
For `CN(c1ccc(O)cc1)c1nc(-c2cccnc2)cs1`, the activity change was 40.3% (inactive).
In the case of `CC(=O)c1c(C)n(-c2ccc(C)cc2)c2ccc(O)cc12`, the activity change is reported as 12.1% (inactive).
In the case of `CCc1nc2c(OCc3ccc(Cl)cc3Cl)cccn2c1N(C)C(=O)C(C)C`, the activity change is reported as -84.1% (active).
With `O=C(Nc1cccc(F)c1)NC1CCCc2ccccc21` (stereo not given) the activity change was -9.52% (inactive).
With `Cc1cc(C)c2nc(-c3cccnc3)cc(C(=O)Nc3ccc(S(=O)(=O)Nc4onc(C)c4C)cc3)c2c1` the activity change was 16.5% (inactive).
For `CCOc1nc(OCC)nc(-n2cc(-c3ccccc3)nn2)n1`, the activity change was -60.1% (active).
In the case of `CC[C@@]12C(=O)N(c3ccccc3)C(=O)N1[C@H](c1ccc(Br)cc1)[C@@H]1C(=O)N(C(C)(C)C)C(=O)[C@@H]12`, the activity change is reported as 12% (inactive).
With `CCOC(=O)C(C(=O)OCC)C(C#N)c1ccccc1` (stereo not given) the activity change was -20.8% (inactive).
With `COc1ccc(C2CC(c3cccs3)=Nc3ccccc3S2)cc1OC` (stereo not given) the activity change was -56.2% (active).
In the case of `O=C(CC[C@H]1O[C@@H](n2ccc(=O)[nH]c2=O)[C@H](O)[C@@H]1O)N[C@H](Cc1ccccc1)C(=O)NCCCN1CCCC1=O`, the activity change is reported as 15.8% (inactive).
For `CCOC1=C2[C@@H](CN(S(=O)(=O)c3ccc(C)cc3)[C@H]2c2ccccc2F)[C@H]2C(=O)N(Cc3ccccc3)C(=O)[C@H]2C1`, the activity change was 0.677% (inactive).
In the case of `Cc1ccc(NC(=O)CN(C)C(=O)c2cccc(S(=O)(=O)N3CCCC3)c2)cc1`, the activity change is reported as 8.98% (inactive).
With `CCc1cc2c(NC3CCCC3)ncnc2s1` the activity change was -11.8% (inactive).
With `CCOC(=O)Nc1ccc2c(c1)N(C(=O)CCCl)c1ccccc1[S@]2=O` the activity change was -96.5% (active).
For `CCOC(=O)c1cc(C)nc(S(C)(=O)=O)c1C#N`, the activity change was -106% (active).
With `Cc1ccc2nc(SCC(=O)N3CCN(c4ccccc4)CC3)nc(=O)n2c1` the activity change was -22.4% (inactive).
For `Cc1cccc(C)c1NC(=S)N1CCCCCC1`, the activity change was 5.87% (inactive).
In the case of `Cc1onc(-c2ccccc2Cl)c1C(=O)OCC(=O)c1ccccc1`, the activity change is reported as -25.9% (inactive).
For `O=C(CSc1nnnn1-c1ccccc1)NCc1ccco1`, the activity change was 2.34% (inactive).
For `Cc1c(OC(C)C(=O)N[C@@H](Cc2ccccc2)C(=O)O)ccc2c3c(c(=O)oc12)CCCC3` (stereo not given in full), the activity change was 11.6% (inactive).
For `O=C(CSc1ccc([N+](=O)[O-])cn1)Nc1ccc(N2CCOCC2)c(Cl)c1`, the activity change was -12.5% (inactive).
In the case of `CCCNC(=O)CCc1c(C)nc2c(c(C)nn2-c2ccccc2)c1C`, the activity change is reported as -2.57% (inactive).
With `COc1ccc(S(=O)(=O)N(C)C)cc1NC(=O)COC(=O)c1n[nH]c2ccccc12` the activity change was -8.2% (inactive).
In the case of `COc1ccccc1CNC(=O)C1CCN(S(=O)(=O)c2ccc3c(c2)CC(C)N3C(=O)C2CC2)CC1` (stereo not given), the activity change is reported as -26% (inactive).
For `CCN(CC)C(=O)C1=C(C)N(Cc2ccccc2)C(=O)C(CC(=O)NC(c2ccccc2)c2ccccc2)C1` (stereo not given), the activity change was -15.6% (inactive).
For `CN(C(=O)COC(=O)c1cc(=O)[nH]c2ccccc12)C1CCCCC1`, the activity change was 0% (inactive).
With `CC(C)N=C1CCCC1C(=S)SSC(=S)C1CCCC1=NC(C)C` (stereo not given) the activity change was -104% (active).
For `Cc1nn(-c2ccccc2)c(C)c1NC(=O)CCl`, the activity change was -95% (active).
In the case of `CC(=O)Nc1ccc(C=CC(=O)c2ccc([N+](=O)[O-])cc2)cc1`, the activity change is reported as 1.95% (inactive).
For `O=[N+]([O-])c1ccccc1Nc1ccc(O)cc1`, the activity change was -11.5% (inactive).
For `COc1ccc(C(=O)OCC(=O)Nc2cccc(C(C)=O)c2)cc1OC`, the activity change was 20.1% (inactive).
With `COc1ccc(NC2CC(=O)N(C)C2=O)cc1` (stereo not given) the activity change was 19.6% (inactive).
In the case of `O=C(Nc1ccc(S(=O)(=O)N2CCCCCC2)cc1)c1c(F)cccc1F`, the activity change is reported as -9.91% (inactive).
For `Cc1cc(C)nc(NC(=O)c2cccc([N+](=O)[O-])c2)c1`, the activity change was -4.03% (inactive).
With `N#Cc1ccc(-c2ccc(Cl)cc2)nc1Oc1ccc(F)cc1` the activity change was 30% (inactive).
For `CCN(CCCNC(=O)c1ccc2c(c1)NC(=O)CN2C)c1cccc(C)c1`, the activity change was -98.2% (active).
In the case of `CC(=O)Nc1cccc(NC(=O)c2ccc3c(c2)CCN3S(C)(=O)=O)c1`, the activity change is reported as -15.8% (inactive).
For `CN(CCc1ccccc1)c1ccc([N+](=O)[O-])cn1`, the activity change was 25.8% (inactive).
With `CC1=C(C(=O)N2CCOCC2)CC(CC(=O)NCc2cccc3ccccc23)C(=O)N1CCC1=CCCCC1` (stereo not given) the activity change was -8.18% (inactive).
In the case of `COc1cccc(-n2nc(C(=O)N3CCN(Cc4ccccc4)CC3)c3ccccc3c2=O)c1`, the activity change is reported as -16.4% (inactive).
For `CN1c2ccc(C=O)c3c(C=O)ccc(c23)N(C)C1(C)C`, the activity change was -96.3% (active).
In the case of `COc1ccc(NC(=O)C(c2ccncc2)n2c(=O)c(-c3cc4ccccc4[nH]3)nc3ccccc32)cc1` (stereo not given), the activity change is reported as -12% (inactive).
With `Cc1cccc(NC(=O)Nc2ccc3c(c2)OCO3)n1` the activity change was -14.3% (inactive).
For `O=C(/C=C/c1ccc(Cl)cc1Cl)c1cccnc1`, the activity change was -59.5% (active).
In the case of `CCCN1CCN(CCCNC(=O)CN2C(=O)COc3ccccc32)CC1`, the activity change is reported as 5.04% (inactive).
For `COCCCNC(=O)CSc1nc2ccc(N3CCOCC3)cc2c(=O)n1CCc1ccccc1`, the activity change was -8.48% (inactive).
With `COc1ccc(OC)c(C(=O)NC(CC(N)=O)c2ccc(N3CCC(N4CCCCC4)CC3)c([N+](=O)[O-])c2)c1` (stereo not given) the activity change was 13.4% (inactive).
In the case of `Cc1cc2[nH]ncc2cc1NC(=S)NC(=O)c1ccccc1`, the activity change is reported as -1.02% (inactive).
In the case of `COC(=O)c1c(NC(=O)COc2ccc(Cl)cc2Cl)sc2c1CC(C)(C)NC2(C)C`, the activity change is reported as -99.6% (active).
With `CC(=O)NC(C)(C)C1CC=C(C)/C(=N\O)C1` (stereo not given) the activity change was 3.35% (inactive).
With `COC(=O)Cc1c(-c2[nH]c3ccccc3c2CC(=O)OC)[nH]c2ccccc12` the activity change was 0% (inactive).
In the case of `Clc1c(OCCCn2ccnc2)ccc2ccccc12`, the activity change is reported as -77% (active).
In the case of `CSc1ccc(CN2CCC2(C)C(=O)Nc2ccc(C)c(O)c2)cc1` (stereo not given), the activity change is reported as -13.3% (inactive).
